Screening results (PubChem BioAssay)
SARS PLP yeast: qHTS of Yeast-based Assay for SARS-CoV PLP. Potency, µM (series often up to 32.9 µM), for the others: top-dose activity, positive = growth rescue, most hits filed as activators. S. cerevisiae expressing SARS-CoV PLpro, growth rescue. 330,000 tested, 0.19% active; calls by dose curve; also: 0% is about no effect; nearly all actives have a fitted effect of over 55% in size
Sm TGR block: qHTS Assay for the Inhibitors of Schistosoma Mansoni Peroxiredoxins; 360,000 tested, 3% active; purified TGR, DTNB reduction, TNB absorbance 405 nm; AID 485364, 2010; Schistosoma mansoni thioredoxin glutathione reductase (TGR), Q962Y6; Potency, µM (top dose mostly 114 µM), for inactives: at the highest dose activity change, negative = inhibition, hits mostly inhibitors; also: % is scaled to controls: 0 for no effect and ±100 for the full control effect; nearly all actives have a fitted effect of over 60% in size
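Kinetic colorimetric format: TGR-catalysed, NADPH-driven DTNB reduction monitored via TNB absorbance. Enzyme dispensed at 20 nM; compound exposure 15 min at room temperature before reaction start.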
RE007 growth inh: qHTS Assay for Inhibitors of the HIV-1 protein Vpr; S. pombe RE007 Vpr strain, BacTiter-Glo ATP luminescence, 24 h; Potency, µM (doses to about 92.2 µM), for inactives: at the top dose activity change, negative = less growth, usual class: inhibitors; 360,000 tested, 0.21% active; active = well fitted falling curve with a large enough effect; inconclusive = small, poorly fitted or top-dose-only effect; inactive = no such curve, though single readings can be large or run the other way; also: % is scaled to controls: 0 for no effect and ±100 for the full control effect; nearly all actives have a fitted effect of over 50% in size
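Fission yeast RE007 carrying one integrated HIV-1 vpr copy, seeded at OD 0.01 in PMG+AL medium with 23 nL pinned compound. Grown 24 h at 30 degrees; viability read by BacTiter-Glo luminescence after 5 min.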
TbPYK inhibitor: qHTS of Trypanosoma Brucei Inhibitors | pyruvate kinase (Trypanosoma brucei), Q57TT1 | TbPYK enzyme, Kinase-Glo Plus ATP luminescence, 45 min | Potency, µM (titrated, usually from 76.8 µM), for the others: top-dose activity, negative = inhibition, hits mostly inhibitors | 410,000 tested, 0.12% active; also: % is scaled to controls: 0 for no effect and ±100 for the full control effect; nearly all actives have a fitted effect of over 50% in size
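TbPYK + substrate in 50 mM TEA pH 7.2, 100 mM KCl, 10 mM MgCl2, 0.05% BSA, 0.01% Tween-20; cpd pinned; ADP 130 uM final; 45 min RT; Kinase-Glo Plus 10 min; luminescence endpoint.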
LmPK inh: qHTS Assay for Inhibitors of Leishmania Mexicana Pyruvate Kinase (LmPK). Potency, µM (titrated, usually from 57.5 µM), without a hit: top-dose activity change, negative = inhibition, most hits filed as inhibitors. AID 1721, 2009. Q27686. 290,000 tested, 0.37% active. purified LmPK, Kinase-Glo ATP luminescence, 1 h; also: % is scaled to controls: 0 for no effect and ±100 for the full control effect
Target sequence (Q27686 whole entry, looked up): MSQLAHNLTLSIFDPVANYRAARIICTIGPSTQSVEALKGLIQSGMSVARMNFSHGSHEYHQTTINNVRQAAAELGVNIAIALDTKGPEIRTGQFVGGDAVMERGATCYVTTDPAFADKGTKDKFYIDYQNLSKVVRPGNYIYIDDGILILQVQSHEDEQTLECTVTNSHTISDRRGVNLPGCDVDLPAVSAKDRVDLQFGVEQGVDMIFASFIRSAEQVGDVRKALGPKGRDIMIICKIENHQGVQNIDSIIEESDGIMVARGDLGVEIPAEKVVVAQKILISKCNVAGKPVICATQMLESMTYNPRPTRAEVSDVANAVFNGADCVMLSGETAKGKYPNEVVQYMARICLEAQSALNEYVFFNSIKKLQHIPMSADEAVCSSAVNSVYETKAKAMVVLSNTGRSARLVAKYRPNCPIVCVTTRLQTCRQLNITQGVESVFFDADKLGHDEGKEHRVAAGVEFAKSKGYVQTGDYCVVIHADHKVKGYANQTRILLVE
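Purified LmPK (0.1 nM) converted ADP (0.1 mM) to ATP with PEP (0.5 mM) in imidazole buffer pH 7.2 with KCl and MgCl2, 1 h at room temperature. ATP was read by Kinase-Glo luminescence; data normalized to uninhibited and no-enzyme controls.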
NS1 function inh: qHTS Assay for Inhibitors of Influenza NS1 Protein Function; AID 2326, 2010; Potency, µM (series often up to 46.1 µM), without a hit: at the highest dose activity, positive = more growth; 270,000 tested, 0.4% active; calls by dose curve; also: actives are rising curves; nearly all actives have a fitted effect of over 50% in size
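OD600 was taken as the measure of yeast growth restored by compound in an NS1-expressing S. cerevisiae strain. Cells had been washed out of glucose medium and diluted 1:100 into galactose -URA medium, pH 6.0.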
* = called active by the depositor; ? = inconclusive; · = no result given; [ ] = dose if it differs, or a comment. Most compounds without a hit are left out; they make up all but 3.3% or so of the library. Unless noted, calls follow the shape of the dose curve; as a rule, active = well fitted curve in the direction sought with a large enough effect; inconclusive = small, poorly fitted or top-dose-only effect, or another doubt; inactive = no such curve, though single readings can be large; an effect the other way counts as inactive or inconclusive. Potency is read from the fitted curve at half-maximal effect.

SMILES | SARS PLP yeast | Sm TGR block | RE007 growth inh | TbPYK inhibitor | LmPK inh | NS1 function inh
Cc1ccc(NC(=O)c2ccc(CNS(=O)(=O)c3ccc4c(c3)C(C)(C)C(=O)N4C)cc2)cc1F | · | -1% | · | 3% | · | ·
Fc1cccc(CNc2ncnc3ccc(-c4ccccc4Cl)cc23)c1 | 0% | 3% | · | · | · | ·
CCc1nc(N2CCN(C(=O)CCl)CC2)c2c3c(sc2n1)CC(C)CC3 (stereo unspecified) | -1% | 16µM* | -10% | 5% | -1% | -122%
CCCCC/C=C\C/C=C\C/C=C\CCCCC(=O)O | · | 28µM* | 2%[18.4 µM] | 6% | · | ·
C=CCn1c(SCc2ccccc2)nc2scc(-c3ccc(C)o3)c2c1=O | 4% | ? | -3% | -10% | -2% | 9%
CC(CNC(=O)C1CCN(C(=O)N2CCOc3ccc(Cl)cc32)CC1)c1ccccc1 (stereo unspecified) | · | -7% | · | -1% | · | ·
CCCCSc1nc(O)c(C2OC(=O)c3c2ccc(OC)c3OC)c(=O)n1C (stereo unspecified) | 4% | -17% | 13% | -2% | 2% | -6%
COc1ccc(/C=C/C(=O)OCn2c(SC)nnc(C)c2=O)cc1OC | -5% | 28µM* | 1% | -5% | -1% | ·
N#CCCn1cc(/C=N/O)c(-c2ccccc2)n1 | 27% | 0% | -1% | -4% | -3% | -2%
CCCCc1cc(=O)oc2cc(C)c3c(C(C)(C)C)coc3c12 | · | 2% | · | -11% | · | ·
COC(=O)N1CCC2(CCCN(c3ccccn3)C2)CC1 | · | · | · | -4% | · | ·
Cc1ccc(CNC(=O)CN2C(=O)CSc3ccc(S(=O)(=O)N(C)C)cc32)cc1 | · | 3% | · | 3% | · | ·
CC(=O)O/C(=C1/C[C@H]2[C@@H]3CC=C4C[C@@H](OC(C)=O)CC[C@]4(C)[C@@H]3CC[C@]2(C)C1=O)C(F)(F)F | · | · | · | · | · | -20%
Cc1ccccc1Cc1c(C)nc2c(C(=O)NCc3ccco3)cnn2c1C | -8% | 22µM* | 3% | -11% | 2% | -63%
Cc1nn(Cc2ccccc2)c2c1C(c1ccco1)C(C#N)=C(N)O2 (stereo unspecified) | -3% | 50µM* | 2% | -13% | 7% | -33%
Cc1nnc2n(C3CCCCC3)c(=O)c3c4c(sc3n12)COC(C)(C)C4 | 4% | 40µM* | -1% | 4% | -1% | 10%
COc1ccc(/C=C/C(=O)Nc2ccc3nc4c(c(Nc5ccc(OC)c(OC)c5)c3c2)CCCC4)cc1 | · | -11% | · | 2% | · | ·
Cc1cc(NS(=O)(=O)c2ccc(NC(=O)/C=C/c3ccco3)cc2)nc(C)n1 | -1% | 4µM* | 6% | -16% | 15% | 0%
CN(C)c1ccc(C2CC(c3c(O)n(C4CCCCC4)c(=O)[nH]c3=O)=Nc3ccccc3S2)cc1 (stereo unspecified) | · | 6% | · | -5% | · | ·
C/C=C/c1ccc(O)c(OC)c1 | 1% | -3% | -4% | 43% | · | ·
NC(=O)c1ccc(NC(=O)CSc2cn(CC(=O)N3CCOCC3)c3ccccc23)cc1 | -4% | -5% | 4% | -15% | 5% | 1%
COC(=O)c1ccc(N)cc1O | -5% | -6% | 16% | -1% | -5% | 4%
Cc1ccc(Cl)cc1N1CCN(C(=O)c2cccn2-c2nnc(N3CCCC3)s2)CC1 | · | ? | · | -8%[15.4 µM] | · | ·
O=C(O)CCNC(=O)/C(=C\c1ccco1)NC(=O)c1ccco1 | · | ? | 14% | -11% | 0% | 13%
